Assay outcomes: PubChem BioAssay, Broad Institute
Sampled rows, rich in hits. Any-hit rate of the full collection: about 2.7%.
CFTR F508del cor: correctors of CFTR F508del function in bronchial epithelial cells | CFBE cells, YFP halide quenching; stimulated with forskolin plus potentiator P3; % fluorescence drop versus neutral controls | activity (quench increase), % at 7.58 µM | 350,000 compounds, 0.36% hits;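 active = mean added fluorescence quench of at least 8% versus neutral control, with both replicates also reaching 8%; inconclusive = only one of the mean or replicate conditions met; inactive = mean below 8% and not both replicates reaching 8%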;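 note: cells transiently co-express mutant CFTR-F508del with the halide-sensitive YFP; corrector assay measuring rescue of mutant channel to the surface after 24 h compound exposure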
MITF act: activators of MITF-driven TRPM1 promoter activity in SK-MEL-5 cells. SK-MEL-5 TRPM1-promoter luciferase, 24 h; % of positive control, neutral wells = 0. activation, % at 12.5 µM. 300,000 compounds, 0.75% hits. AID 588334;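 active = mean activation of at least 80% with every replicate also reaching 80%; inconclusive = mean reaches 80% but some replicate falls short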
Wnt bcat act: Wnt/beta-catenin pathway activation. 300,000 compounds, 1.2% hits. activation, % at 9.35 µM. Wnt/beta-catenin reporter cell assay, activator, plate reader. AID 743398; in the data active = activation above about 30%, passing the limit was not always enough; inconclusive = no clear call, values can overlap the other calls
GSIS activator: primary screen for activators of insulin secretion dependent on glucose, INS-1E cells, GLuc reporter luminescence | INS-1E GLuc reporter insulin secretion, 2-3 h | activation, % at 16.6 µM | 370,000 compounds, 0.61% hits | AID 743287;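 active = lowest replicate activation of at least 40%, so every replicate reaches that level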
Env fusion inh: blocks HIV Env-driven cell-cell fusion. HeLa-JRFL Env/CEM21 cell fusion, luciferase. inhibition, % at 12.3 µM. 360,000 compounds, 1.1% hits. AID 651610;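 active = mean replicate inhibition score of at least 50 and every replicate individually at or above 50; inconclusive = only one of the two criteria met; inactive = mean below 50 and not all replicates reaching 50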
Large screens that a line does not name were inactive; [ ] = another dose, or the depositor's remark.

O=C(CSc1nc(-c2ccccc2)c(-c2ccccc2)[nH]1)N1CCN(S(=O)(=O)c2ccccc2)CC1	Env fusion inh 84 (no result: CFTR F508del cor, GSIS activator)
Cn1c(N)c(C(=O)COC(=O)c2cc(S(=O)(=O)N3CCOCC3)ccc2F)c(=O)n(C)c1=O	Wnt bcat act 95.9 (no result: GSIS activator, Env fusion inh)
C[C@@H]1CN([C@@H](C)CO)C(=O)c2cc(NC(=O)Cc3ccccc3)ccc2O[C@@H](C)CCCCO[C@@H]1CN(C)C(=O)c1ccncc1	none (no result: MITF act, Wnt bcat act, Env fusion inh)
COc1ccc(NC(=O)N2CCC3(CC2)CN(C(C)=O)[C@H](CO)c2[nH]c4cc(OC)ccc4c23)cc1	none (no result: MITF act, Wnt bcat act)
Cc1ccc(S(=O)(=O)N(C)C[C@H]2Oc3ccc(NC(=O)C4CC4)cc3CC(=O)N([C@H](C)CO)C[C@@H]2C)cc1	none (no result: MITF act, Wnt bcat act, Env fusion inh)
C[C@H]1CN([C@@H](C)CO)C(=O)c2cc(C#CC3CCCC3)cnc2O[C@@H]1CN(C)Cc1ccncc1	none (no result: MITF act, Wnt bcat act)
CS(=O)(=O)c1ccc(C(=O)OCC(=O)NC23CC4CC(CC(C4)C2)C3)cc1[N+](=O)[O-]	none (no result: CFTR F508del cor, Wnt bcat act)
CCc1nc(SCC(=O)O)c2c3c(sc2n1)COC(C)(C)C3	none
C[C@H]1CCCCO[C@@H](CN(C)Cc2ccc(C(F)(F)F)cc2)[C@@H](C)CN([C@@H](C)CO)C(=O)c2cc(NC(=O)Cc3ccccc3)ccc2O1	Env fusion inh 75[16.7 µM] (no result: MITF act, Wnt bcat act)
C/C(=N\NC(=O)c1cc2c(s1)CCC(C)C2)c1ccc[nH]1 (stereo unspecified)	MITF act 104, Wnt bcat act inconclusive
C[C@H]1CN([C@@H](C)CO)C(=O)Cc2cc(N(C)C)ccc2O[C@@H]1CN(C)Cc1ccc2c(c1)OCO2	none (no result: MITF act, Wnt bcat act)
Cc1noc(C)c1NC(=O)Nc1ccc2c(c1)C(=O)N([C@@H](C)CO)C[C@@H](C)[C@@H](CN(C)S(=O)(=O)c1ccc(F)cc1)OCCCC[C@@H](C)O2	none (no result: MITF act, Wnt bcat act)
COc1ccc2c3c(n(C)c2c1)[C@@H](CO)N(C(=O)C1CCCC1)CC31CN(C)C1	none (no result: MITF act, Wnt bcat act, Env fusion inh)
CN(C)c1ccc(/C=C/c2cccc[n+]2[O-])cc1	none (no result: MITF act, GSIS activator)
COc1ccccc1C(=O)Nc1ccc2c(c1)C(=O)N(C)[C@H]1CC[C@@H](CC(=O)NCCc3ccncc3)O[C@H]1CO2	none (no result: CFTR F508del cor, MITF act, Wnt bcat act)
Nc1nc(SCC(=O)Nc2cc(S(=O)(=O)N3CCOCC3)ccc2Cl)n[nH]1	none
O=C(NNC1=Nc2ccccc2SC1)c1ccc(F)cc1	none (no result: GSIS activator)
O=C(c1cc(-c2cccc(O)c2)on1)N1CCCC1	none
O=C(Nc1cccnc1Cl)c1cc2ccccc2o1	Wnt bcat act 49
Cc1cccc(NC(=O)CNC(=O)COc2ccc(C(=O)c3ccc(F)cc3)cc2)c1C	Wnt bcat act 42 (no result: CFTR F508del cor)
O=C(Nc1ccc(S(=O)(=O)N2CCCC2)cc1)c1ccc(CN2CCOCC2)cc1	Env fusion inh 73.6 (no result: CFTR F508del cor, Wnt bcat act, GSIS activator)
COC(=O)CSc1nc2ccccc2nc1SCC(=O)OC	GSIS activator 67 (no result: CFTR F508del cor)
COc1ccc(-c2ccc(SCC(=O)c3ccc(F)cc3)nn2)cc1OC	none
O=C(O)c1ccc2c(c1)C(=O)N(c1ccc(C(=O)OCC(=O)c3ccccc3)cc1)C2=O	Wnt bcat act 47 (no result: MITF act)
C[C@@](Cc1ccc(O)c(O)c1)(NN)C(=O)O	CFTR F508del cor 8.4
CSc1nc(N2CCOCC2)cc(N2CCOCC2)n1	none
CC(C)NC(=O)Nc1ccc2c(c1)C(=O)N([C@@H](C)CO)C[C@@H](C)[C@H](CN(C)C(=O)CCC(F)(F)F)OCCCC[C@H](C)O2	none (no result: MITF act, Wnt bcat act)
CCCCC[C@@H](C)N1C[C@H](COCc2ccccc2)Oc2cc(N3CCC[C@H]3C(N)=O)ccc2S1(=O)=O	Env fusion inh 76 (no result: MITF act)
CC(C)NC(=O)N(C)C[C@H]1Oc2ccc(NC(=O)Nc3ccc4c(c3)OCO4)cc2CC(=O)N([C@H](C)CO)C[C@H]1C	none (no result: MITF act, Wnt bcat act)
O=C(O)c1cc(N/N=C/c2ccc(N3CCOCC3)cc2)ccc1Cl	Wnt bcat act 37.2
C[C@@H]1CN([C@@H](C)CO)C(=O)c2cccc(NS(=O)(=O)c3ccc(F)cc3)c2O[C@@H]1CN(C)Cc1ccc(-c2ccccc2)cc1	Env fusion inh 75.5[16.7 µM] (no result: MITF act, Wnt bcat act)
C[C@@H]1CN([C@H](C)CO)C(=O)c2cc(NS(=O)(=O)c3ccc(Cl)cc3)ccc2O[C@@H](C)CCCCO[C@H]1CN(C)C(=O)Nc1ccc(C(F)(F)F)cc1	Env fusion inh 55.0[16.7 µM] (no result: MITF act, Wnt bcat act)
C[C@H]1CN([C@@H](C)CO)C(=O)Cc2cc(N(C)C)ccc2O[C@H]1CN(C)CC1CC1	Env fusion inh 59[16.7 µM] (no result: MITF act, Wnt bcat act)
N#CC1=C(N)Oc2cc(N)ccc2C1c1ccccc1Cl (stereo unspecified)	none (no result: MITF act)
COC(=O)C1=C(C)N(C)C(=NCc2ccc3c(c2)OCO3)NC1c1ccc(C(F)(F)F)cc1 (stereo unspecified)	Env fusion inh 57.2 (no result: MITF act)
COc1ccc(-c2nnc(SCc3nnc(-c4ccccc4)o3)n2-c2ccccc2)cc1	none (no result: CFTR F508del cor, MITF act, GSIS activator)
CCC(=O)c1ccc(OCc2ccccc2)c(OC)c1	MITF act 100.5 (no result: CFTR F508del cor, Wnt bcat act, Env fusion inh)
Cc1cccc(NC(=O)CNC(=O)COc2cc(F)ccc2[N+](=O)[O-])c1C	none (no result: CFTR F508del cor)
C[C@@H]1CN([C@H](C)CO)S(=O)(=O)c2ccc(-c3ccccc3)cc2O[C@@H]1CN(C)C(=O)c1ccc2c(c1)OCO2	none (no result: MITF act, Wnt bcat act)
Cc1ccc(NC(=O)c2ccc(OC(F)(F)F)cc2)cc1S(=O)(=O)N(C)C	Env fusion inh 62 (no result: CFTR F508del cor, Wnt bcat act)
O=C1CCCCCN1Cc1nnc(SCc2nc3ccccc3s2)n1-c1ccccn1	Wnt bcat act 57 (no result: CFTR F508del cor, MITF act, GSIS activator)
CCCCN(c1ccccc1)c1ncnc(N)c1[N+](=O)[O-]	none (no result: Env fusion inh)
NC(N)=NC(=O)c1nc(Cl)c(N)nc1N	none
Cc1oc(-c2ccccc2F)nc1CS(=O)(=O)CC(=O)N1CCc2ccccc21	none (no result: GSIS activator)
Cc1c(C(=O)Nc2ccccc2)cnn1-c1ccccc1	Wnt bcat act 63
CC(=O)C(/C=N/c1cc(-c2ccc(C)cc2)nn1-c1ccccc1)=C(\C)O	Wnt bcat act 38 (no result: CFTR F508del cor, GSIS activator)
CCCNC(=O)N1C[C@@H](C)[C@@H](OC)CN(C)C(=O)c2cc(NC(=O)C3CCC3)ccc2OC[C@@H]1C	none (no result: MITF act, Wnt bcat act, Env fusion inh)
CC(/C=C/c1ccc(O)cc1)=NNc1ccccc1	CFTR F508del cor 17.6
COc1cccc(C(=O)COC(=O)C2CC3CCCC(C2)C3=O)c1 (stereo unspecified)	none
Cc1cc(C(=O)CN2C(=O)NC3(CCCCC3)C2=O)c(C)n1Cc1ccc2c(c1)OCO2	none (no result: CFTR F508del cor, Wnt bcat act, GSIS activator)
CC(C)(C)S(=O)N1Cc2cc(C(=O)Nc3ccc(-c4ccccc4)cc3)nc(-c3cccc(-c4cccc(F)c4)c3)c2[C@@H]1CCO (stereo partly specified)	GSIS activator 189.5 (no result: MITF act, Wnt bcat act, Env fusion inh)
CCNC(=O)[C@@H]1[C@@H](CO)[C@@H]2Cn3c(ccc(-c4ccc(F)cc4)c3=O)[C@H]1N2C	none (no result: MITF act, Wnt bcat act, Env fusion inh)
Nc1nc(SCc2ccccc2)sc1C(=O)N1CCCCC1	Wnt bcat act 42.8 (no result: MITF act, GSIS activator)
C[C@@H]1CN([C@H](C)CO)C(=O)c2cc(N(C)C)ccc2O[C@@H](C)CCCCO[C@@H]1CN(C)S(=O)(=O)c1cn(C)cn1	none (no result: MITF act, Wnt bcat act)
COc1cccc(CNC(=O)CCC2CCCN(C(=O)c3cc4ccccc4o3)C2)c1 (stereo unspecified)	MITF act 84
